Screening results as filed in PubChem BioAssay.
Most compounds without a hit are left out; they make up all but 9.2% or so of the library.
ELG1 genotoxic: genotoxicity induction in ELG1-luciferase HEK293T cells. HEK293T ELG1-luciferase reporter, luminescence, 16 h. Potency, µM (titrated, usually from 46 µM), inactives show at the highest dose activity change, positive = activation, most hits filed as activators. 1.3% of 330,000 active. AID 504466; further: % of control where 0% means no effect; nearly all actives have a fitted effect of over 60% in size
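Luminescence read-out: rising ELG1-luciferase signal, reflecting elevated ELG1 protein under genetic stress, flags genotoxic compounds. Cells were treated for 16 hr at 37 °C before ONE-Glo detection.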
FLuc counter: inhibits or activates purified firefly luciferase, miR-21 counter-screen; purified FLuc, Km substrates, luminescence inhibition; P08659; Potency, µM (doses to about 57.5 µM), for the others: at the top dose activity change, negative = inhibition, actives largely listed as inhibitors; 6.9% of 360,000 active;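 further: plate controls were vehicle for no effect and reference inhibitor for full effect; nearly all actives have a fitted effect of over 55% in size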
Target sequence (P08659 whole entry, looked up): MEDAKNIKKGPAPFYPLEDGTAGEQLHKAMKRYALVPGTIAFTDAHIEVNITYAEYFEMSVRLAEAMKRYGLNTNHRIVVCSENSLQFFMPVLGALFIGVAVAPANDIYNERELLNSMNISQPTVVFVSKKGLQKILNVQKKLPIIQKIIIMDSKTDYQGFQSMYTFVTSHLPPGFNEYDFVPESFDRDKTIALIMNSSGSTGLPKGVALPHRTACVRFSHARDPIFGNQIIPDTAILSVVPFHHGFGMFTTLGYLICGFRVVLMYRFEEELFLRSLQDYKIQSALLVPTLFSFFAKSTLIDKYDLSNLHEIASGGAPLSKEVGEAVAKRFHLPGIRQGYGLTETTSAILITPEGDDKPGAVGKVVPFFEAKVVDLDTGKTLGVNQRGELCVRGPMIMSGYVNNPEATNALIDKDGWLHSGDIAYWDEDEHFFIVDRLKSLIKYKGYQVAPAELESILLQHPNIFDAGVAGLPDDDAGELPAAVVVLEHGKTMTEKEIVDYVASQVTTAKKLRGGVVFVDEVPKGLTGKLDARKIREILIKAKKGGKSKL
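Purified P. pyralis luciferase, 10 nM final, with Km-level 10 uM D-luciferin and 10 uM ATP in 50 mM Tris acetate pH 7.5, 10 mM Mg acetate, 0.01% Tween-20, 0.05% BSA; 6-point qHTS titration about 60 µM downward; luminescence read.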
Rab9 prom act: Rab9 promoter activation. Potency, µM (series often up to 9.22 µM), without a hit: at the top dose activation, negative = inhibition, hits mostly activators. 2.8% of 320,000 active. AID 485297. Huh7 Rab9 promoter-luciferase reporter, luminescence, 24 h; further: % of control where 0% means no effect; nearly all actives have a fitted effect of over 60% in size
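Steps: seed 1500 Huh7 Rab9-luc cells per well, rest 2 h at 37 °C; add compound in DMSO; incubate 24 h; add luciferase reagent, 10 min ambient; read luminescence.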
NPC1 promoter act: NPC1 promoter activation | 2.4% of 320,000 active | Huh7 NPC1 promoter luciferase reporter, 24 h | Potency, µM (series often up to 9.22 µM), inactives show top-dose activation, actives largely listed as activators; further: % of control where 0% means no effect; nearly all actives have a fitted effect of over 60% in size
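Luminescence read-out of NPC1 promoter-driven luciferase in stably transfected Huh7 cells; compounds delivered in DMSO and left 24 h at 37C, 5% CO2, qHTS titration format.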
SMN2 splice enh: SMN2 splice variant enhancement. 2.8% of 210,000 active. Potency, µM (top dose mostly 46.1 µM), without a hit: at the highest dose activity change, positive = activation, usual class: activators. HEK293 SMN2-luciferase splicing reporter, luminescence, 30-36 h; further: % of control where 0% means no effect; nearly all actives have a fitted effect of over 55% in size
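HEK293 cells carry an SMN2 […]–luciferase reporter in which exon 7 inclusion puts luciferase in frame. Cells were plated 10-12 h before compound addition, then incubated 30-36 h at 37C. ONE-Glo luminescence was read; sodium butyrate at 4.5 mM final served as control.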
ELG1 repair inh: blocks ELG1-dependent DNA repair in HEK293T cells; Potency, µM (series often up to 46.1 µM), inactives show top-dose activity change, negative = inhibition, hits mostly inhibitors; 2.3% of 330,000 active; HEK293T ELG1-luciferase reporter, luminescence, 16 h; DNA damage induced by 5-fluorouridine; AID 504467; further: on the % scale 0 is the no-effect control and ±100 the full control effect; nearly all actives have a fitted effect of over 55% in size
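Overnight (16 hr) co-exposure of 2,000 cells/well to 5-fluorouridine and compound at 37 °C preceded detection. Luciferase was quantified via ONE-Glo luminescence; loss of signal denotes inhibition.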
Starred values were filed as active, the others as inactive; ? = inconclusive; / = not tested or not shown. The call rests on the fitted dose curve; in most records, active means well fitted curve in the direction sought with a large enough effect; inconclusive means small, poorly fitted or top-dose-only effect, or another doubt; inactive means no such curve, though single readings can be large; an effect the other way counts as inactive or inconclusive. Potency means the concentration at half of the fitted maximal effect.

SMILES	ELG1 genotoxic	FLuc counter	Rab9 prom act	NPC1 promoter act	SMN2 splice enh	ELG1 repair inh
CN(C)S(=O)(=O)c1cccc(-c2nn(-c3ccccc3)cc2/C=C(\C#N)c2nc3ccccc3[nH]2)c1	-10%	4%	-12%	-9%	-1%	2.6µM*
Oc1ccc(N=Nc2ccc3ccccc3c2)cc1	2.3µM*	1.1µM*	?	3.5µM*	/	?
COCc1c(C(=O)OCC(=O)c2c(N)n(CC(C)C)c(=O)n(C)c2=O)oc2ccccc12	-6%	9%	-5%	0%	-42%	?
CCN(CC(=O)Nc1ccc2c(c1)OCCO2)C(=O)c1ccc(Cl)cc1Cl	?	7.6µM*	1.4µM*	4µM*	/	?
CCn1nc(NS(=O)(=O)c2ccc([N+](=O)[O-])cc2)c2cc3ccc(C)cc3nc21	-4%	?	-3%	-4%	/	-11%
Cc1ccc2cccc(NC(=O)COc3ccccc3[N+](=O)[O-])c2n1	/	0%	/	/	/	/
Cc1cccc(OCC(=O)N2CCN(C(=O)Cc3ccccc3)CC2)c1	-2%	3%	-2%	-3%	-7%	2%
CCCNC(=O)CSc1nc2ccccc2c(=O)n1CCC	0%	2%	-1%	-4%	-12%	6%
CCC(C)C(=O)Nc1nccs1 (configuration not stated)	11%	?	3%	9%	/	?
Cc1cc(N2CCN(C)CC2)ccc1NC(=O)c1cccc(S(=O)(=O)N2CCc3ccccc3C2)c1	3%	?	-3%	-6%	-5%	16%
Cn1cc(C=O)c2ccccc21	0%	4%	-9%	-2%	/	16%
NC(=O)c1ccc(NC(=O)COc2coc(CN3CCc4ccccc4C3)cc2=O)cc1	1%	2%	-1%	3%	/	?
CCN(CC)S(=O)(=O)c1ccc(-c2ccc(S(=O)(=O)N(CC)CC)cc2)cc1	-8%	1%	-16%	-7%	-85%	6.5µM*
CCCSc1nnc(NC(=O)c2ccco2)s1	?	?	?	29%	11µM*	?
N/C(=N\OC(=O)c1cccs1)c1cccc(Br)c1	?	1.1µM*	1%	-1%	12%	?
Nc1ccc2c(c1Cl)C(=O)c1ccc(N)c(Cl)c1C2=O	?	12µM*	2.2µM*	?	/	?
COCc1nn2cc(-c3ccc(C)cc3)nc2s1	/	1.3µM*	/	/	2.5µM*	/
CC(C)(C)c1ccc(C(=O)NNC(=O)c2ccncc2)cc1	3%	19µM*	11%	9%	/	2%
CCOc1ccccc1N1CCN(c2nc3ccccc3nc2C(C#N)C(=O)OC(C)C)CC1 (configuration not stated)	6%	0%	1%	-5%	-5%	-1%
COc1ccc(C2NN=C(c3ccc(C)cc3)S2)cc1 (configuration not stated)	?	1.2µM*	0.63µM*	92%	/	?
Oc1ccc(C=Nc2ccccc2-c2nc3ccccc3[nH]2)cc1	9%	27µM*	13%	?	13µM*	?
C=CC(=O)Nc1cccc(Oc2ncnc3[nH]cc(-c4cnc5ccccc5c4)c23)c1	-8%	/	/	/	/	7.3µM*
Cc1c(C(=O)O)cccc1-c1ccc(/C=C2/NC(=O)N(c3ccccc3)C2=O)o1	13%	9.5µM*	1µM*	?	/	?
O=C(/C=C/Nc1ccc(F)cc1F)c1ccco1	0.46µM*	0.21µM*	3.5µM*	?	2.8µM*	?
CCOc1ccc(NS(=O)(=O)c2cc(C(=O)NCCCN3CCCC3=O)ccc2C)cc1	3%	0%	2%	0%	/	-2%
Cc1cccc(N2CCN(C(=O)c3cn4ccccc4n3)CC2C)c1 (configuration not stated)	-9%	-4%	0%	-6%	-66%	?
O=C(c1cc(C2CC2)nc2ccccc12)N1N=C(C(F)F)CC1(O)C(F)F (configuration not stated)	0%	-2%	4%	-3%	-11%	3%
